PubChem BioAssay AID2472 (National Center for Advancing Translational Sciences (NCATS), 2010)
Among all 290,000 compounds or so, about 2,000 (0.69%) were called active. The sample as a whole holds a higher share of actives than the screen did. Values without a mark were called inactive. Cut-off read from the data, not from the text of the source: active = activity change below about -30%; inactive = the rest, inconclusive results apart.

experiment: qHTS Assay for Inhibitors of Fructose-1,6-bisphosphate Aldolase from Giardia Lamblia: Coupling assay counterscreen; details: coupling enzyme system counterscreen, AmpLite Red fluorescence; at 58.2 µM (top of the series)
How it was run: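 Counterscreen lacking aldolase: glyceraldehyde-3-phosphate coupling-enzyme reagent preincubated 10 min at RT with compound (at 57.5 uM final), then substrate/coupling system with AmpLite Red added; fluorescence read at 525/598 nm after 20 min RT.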
% is set by controls: 0 for no effect and ±100 for the full control effect.

SMILES	activity change, negative = inhibition
C=CCn1cc(Cl)cc(C(=O)Nc2ccccc2)c1=O	0.816%
Cc1cc2c(cc1S(=O)(=O)NCc1ccc(Cl)cc1)OCC(=O)N2	1.64%
O=[N+]([O-])c1cccc2ncccc12	0.0628%
COc1ccc2oc(=O)c(C(=O)NCc3ccccn3)cc2c1	-2.85%
COc1ccc(-c2ccc(C3C4C=CCCC4(C)C(=O)N3Cc3ccccc3)c(F)c2)cc1OC (stereo not given)	2.19%
COc1ccc(CNC(=O)Cc2ccc(-c3ccccc3)cc2)cc1OC	0.562%
Cc1cccc(C(=O)Nc2ccc(C(=O)/C=C/c3cccs3)cc2)c1	-6.98%
CNC(=O)N1c2ccccc2C=Cc2ccccc21	-0.0842%
N#Cc1cccc(NC(=O)CN2CCCCCC2)c1	0.599%
CCOC(=O)CSc1nccc(N(C)C)c1C#N	-0.791%
Cc1ccc(OCc2nnc(SC3CCc4ccccc4C3=O)n2C)cc1 (stereo not given)	-79.8% (active)
CC(C)CNS(=O)(=O)c1ccc(CCC(=O)NCc2ccc(Cl)cc2)cc1	2.27%
Cc1ccc(-c2c3c(=O)n(C)c(=O)n(C)c3cn2-c2ccccc2O)cc1	-32% (active)
Cc1ccc(OCC(=O)NCCCNC(=O)c2cccnc2)cc1C	-0.615%
Cc1nn(C)cc1/C=C1\CCC/C(=C\c2cn(C)nc2C)C1=O	-3.28%
CCCN1CCN(CCCNC(=O)CN2C(=O)COc3ccccc32)CC1	-1.3%
CCOC(=O)c1cc2occc2n1CC(=O)NC1CCC(C)CC1 (stereo not given)	-0.298%
COCc1cc(C)n(CC(=O)NCC2CCCO2)c(=O)c1C#N (stereo not given)	0.717%
C=CC(C1=CC(=O)C=CC1=O)c1ccc(O)cc1 (stereo not given)	-27%
O=[N+]([O-])c1ccc(C=Nc2ccc(Cl)cc2Cl)s1	-32% (active)

SMILES	activity change, negative = inhibition
O=C(NC1CC1)C1=C[C@H](c2c[nH]c3ccccc23)C[C@H](OCc2ccc(CO)cc2)O1	-9.68%
CCN1CCN(c2sc(S(C)(=O)=O)nc2S(=O)(=O)c2ccc(Cl)cc2)CC1	1.03%
Cc1ccc(OCCOCCOc2ccc(Br)cc2/C=N\NC(=O)c2ccncc2)cc1	-5.74%
CN(Cc1ccc(F)cc1Cl)S(=O)(=O)c1cccs1	-12.4%
Cc1cc(C)c(/C=C2\C(=O)Nc3ccccc32)[nH]1	-3.49%
CN(C)C(=O)CSc1n[nH]c(-c2ccco2)n1	-32.9% (active)
COc1ccc2c(c1)C=CC1(O2)N(CCO)c2ccccc2C1(C)C (stereo not given)	-47.2% (active)
O=C(CSc1cccc[n+]1[O-])c1ccc(-c2ccccc2)cc1	-0.455%
O=C(CC(n1cncn1)C(Cl)(Cl)Cl)c1ccc([N+](=O)[O-])cc1 (stereo not given)	-0.311%
COc1cccc(C(=O)CC(=O)C(=O)Nc2ccc([N+](=O)[O-])cc2C)c1	-0.191%
COc1ccccc1OCc1nnc(SCC(N)=O)n1-c1ccccc1	-0.0181%
COCCNC(=O)c1ccc(Cn2c(SCC(=O)NCC3CCCO3)nc3ccc(Br)cc3c2=O)cc1 (stereo not given)	0.29%
CC(C)(C)NC(=O)COc1ccc(CNc2ccc3[nH]c(=O)[nH]c3c2)cc1	-49.7% (active)
CCOc1ccc2[nH]c(=O)c(C(c3nnnn3CCOC)N3CCOCC3)cc2c1 (stereo not given)	-2.27%
CC(C)CC[n+]1ccn(C2=C([O-])c3ccccc3C(=O)/C2=N\S(=O)(=O)c2ccccc2)c1	-54.9% (active)
Cc1nc(Nc2ccccc2F)c2nnn(Cc3ccccc3Cl)c2n1	1.81%
COC(=O)c1cc2c(ccn2C)n1C	-5.9%
CCC1Sc2ccc(S(=O)(=O)CCC(=O)NCc3cccs3)cc2NC1=O (stereo not given)	-3.89%
Cc1oc2c(c1C(=O)N1CCOCC1)C(=O)c1ccccc1C2=O	-40.8% (active)
Cc1cccc2[nH]c(CN(C)C(=O)C3CCC(=O)N(CCc4ccccc4)C3)nc12 (stereo not given)	2.15%

SMILES	activity change, negative = inhibition
COCCCNc1nc2ccccc2nc1NS(=O)(=O)c1ccc(F)cc1	3.51%
COc1cnc(SCc2ccc(Cl)c(Cl)c2)nc1Cl	1.35%
O=C(Nc1nnc(S(=O)(=O)N2CCCCCC2)s1)c1cccc(Br)c1	-13.3%
Nc1nc2c(nc(Cl)n2C2OC(CO)C(O)C2O)c(=O)[nH]1 (stereo not given)	1.07%
COc1ccc2cc1Oc1ccc(cc1)C[C@H]1c3cc(c(OC)cc3CCN1C)Oc1c(O)c(OC)cc3c1[C@H](C2)N(C)CC3	3.01%
CCOC(=O)CCc1c(C)c(C#N)c2[nH]c3ccccc3n2c1=O	-41.6% (active)
CNC(=O)C1(C)C=CC2(CCCCC2)N1C(C)=O (stereo not given)	-1.27%
Cc1coc2c(O)cc3c(c12)OC1(N2CCCCC2)C(=O)NCCCC31 (stereo not given)	-43.7% (active)
C/C(=N\NC(=O)CNc1cccc2ccccc12)c1ccc(Br)s1	-0.7%
O=Cc1cn(-c2ccccc2)nc1-c1ccccn1	0.364%
O=C(COCc1cc(-c2ccc3c(c2)OCO3)on1)N1CCN(c2cccc(Cl)c2)CC1	-0.674%
Cc1ccc(-c2ccc(/C=N/NC(=O)CN3CCOCC3)o2)cc1[N+](=O)[O-]	-44% (active)
CC(=O)Nn1cc2c(=O)n(C)c(=O)n(C)c2c1	-0.0563%
Cc1cc(C)cc(NC(=O)N2CCCCCCC2)c1	1.15%
O=C(CN1C(=O)COc2ccccc21)Nc1ccc(F)cc1	-7.46%
COc1cc(OC)c2c(c1C(CCN1CCCCC1)c1ccc(N(C)C)cc1)OC(=O)CC2c1ccc(N(C)C)cc1 (stereo not given)	0.0898%
COc1ccc2c(c1)N(C)/C(=C1/SC(=S)N(NC(C)=O)C1=O)S2	-2.99%
CN1C(=O)c2cccc3c(N)ccc(c23)C1=O	0.398%
COC(=O)c1ccc(OCC(=O)NC(C)(C)C)cc1	-2.25%
Cc1ccc(NC(=O)CN2C(=O)NC(C)(c3ccc(Cl)cc3)C2=O)c(Br)c1 (stereo not given)	8.8e-05%
